Assay results as given in PubChem BioAssay (EPA / NIEHS).
The source made the active and inactive calls. The calls were made as follows: active = hit-call score of the fitted dose curve at least 0.9, where 1 is the maximum; inactive = score below 0.9.

Assay: ATG_BRE_CIS: Attagene CIS-FACTORIAL HepG2 Assay for human Bone Morphogenetic Protein (BMP) Response Element (BRE) (AID 2282933)
Details: HepG2 BMP response element reporter, Attagene transcription factor profiling; actives raise or lower the signal
Method: ATG_CIS is a cell-based, multiplexed-readout assay that uses HepG2, a human liver cell line, with measurements taken at 24 hours after chemical dosing in a 24-well plate.ATG_BRE_CIS is one of 52 assay component(s) measured or calculated from the ATG_CIS assay. It is designed to make measurements of mRNA induction, a form of inducible reporter, as detected with fluorescence intensity signals by Reverse transcription polymerase chain reaction (RT-PCR) and Capillary electrophoresis technology.Data from the assay component ATG_BRE_CIS was analyzed into 1 assay endpoint. This assay endpoint, ATG_BRE_CIS, was analyzed with bidirectional fitting relative to DMSO as the negative control and baseline of activity. Using a type of inducible reporter, measures of mRNA for gain or loss-of-signal activity can be used to understand the reporter gene at the transcription factor-level as they relate to the gene SMAD1. Furthermore, this assay endpoint can be referred to as a primary readout, because this assay has produced multiple assay endpoints where this one serves a reporter gene function. To generalize the intended target to other relatable targets, this assay endpoint is annotated to the dna binding intended target family, where the subfamily is Smad protein.
Human liver HepG2 cells are transiently transfected with multiple reporter transcription units (MRTUs) in 6-well plates using FuGene 6 reagent (Roche; 3 ml FuGene/1 mg DNA). The MRTU constructs are regulated by a cis-regulating element (promoter). […] A major difference between the CIS and TRANS system is that in CIS activities of endogenous TFs are measured, whereas the TRANS assay evaluates changes in activities of exogenous, chimeric NR-Gal4 proteins. […] At the end of 24 hour incubation, total RNA was isolated using TriZol reagent (Invitrogen). The isolated RNA is then reverse-transcribed using oligo(dT) primer and Mo-MLV reverse transcriptase (Invitrogen) with DNAse I (Ambion) treatment for 30 min. The one-tenth of the produced cDNA was amplified by PCR using Taq DNA polymerase (Invitrogen) and two reporter sequence-specific primers. The PCR products were fluorescently labeled by primer extension with 6-arboxyfluorescein (6-FAM) 5'-labeled reporter sequence-specific primer (2 min at 95 C, 20 s at 68 C and 10 min at 72 C) and these products were digested with 5U of HpaI (New England Biolabs) for 2h at 37 C. The fragments were purified using Qiaquick PCR columns (Qiagen), analyzed on an ABI 3130xL genetic analyzer (Applied Biosystems) with peak positions identified by using a set of X-rhodamine (ROX)-labeled MapMarker1000 molecular weight standards (BioVentures). The raw capillary electrophoresis data was processed using Attagraph software (Attagene).
In the case of `BrC1CCC(Br)C(Br)CCC(Br)C(Br)CCC1Br` (stereo not given), the outcome is reported as “inactive”.
For `CC(C)=CCC[C@](C)(O)[C@@H]1CC=C(C)CC1`, the outcome was “inactive”.
For `CCOC(=O)c1ccccc1OC`, the outcome was “inactive”.
With `CCCCNC(=O)NS(=O)(=O)c1ccc(N)cc1` the outcome was “inactive”.
For `CCCCCC(CO)CCC` (stereo not given), the outcome was “inactive”.
With `OCC(CO)(CO)COCC(CO)(CO)CO` the outcome was “inactive”.
With `CCC(C)CCCC(C)(C)O` (stereo not given) the outcome was “inactive”.
In the case of `CC1(C)OC[C@@H]2O[C@@]3(C(=O)O)OC(C)(C)O[C@H]3[C@@H]2O1`, the outcome is reported as “inactive”.
In the case of `CCc1ccc(C=O)cc1`, the outcome is reported as “inactive”.
In the case of `CCCC[n+]1ccccc1`, the outcome is reported as “inactive”.
With `c1ccc2[nH]ccc2c1` the outcome was “inactive”.
In the case of `O=Cc1ccc(F)cc1`, the outcome is reported as “inactive”.
For `COc1ccc(Nc2ccccc2)c(C)c1`, the AC50 was 149 µM (active).
For `CCC(=O)/C=C/C1C(C)=CCCC1(C)C` (stereo not given), the outcome was “inactive”.
In the case of `CC(=O)OCCC(C)CC(C)(C)C` (stereo not given), the outcome is reported as “inactive”.
For `Nc1cccc(S(=O)(=O)c2cccc(N)c2)c1`, the outcome was “inactive”.
With `C=C[Si](OCC)(OCC)OCC` the outcome was “inactive”.
For `CC1(C)CCC(C)(C)c2cc(C(=O)Nc3ccc(C(=O)O)cc3)ccc21`, the outcome was “inactive”.
For `COc1c(Cl)c(Cl)c(Cl)c(Cl)c1Cl`, the outcome was “inactive”.
In the case of `CC(C)(C)c1cc(CCC(=O)NN)cc(C(C)(C)C)c1O`, the outcome is reported as “inactive”.
In the case of `c1cc(C(c2ccc(OCC3CO3)cc2)c2ccc(OCC3CO3)cc2)ccc1OCC1CO1` (stereo not given), the outcome is reported as “inactive”.
For `CC(C)C(C)(C)C(C)(C)C(C)(C)S`, the outcome was “inactive”.
With `CC(C#N)(CCC(=O)O)N=NC(C)(C#N)CCC(=O)O` (stereo not given) the outcome was “inactive”.
For `O=c1cc(-c2ccccc2)oc2cc(O)cc(O)c12`, the outcome was “inactive”.
For `CC(C)(N)CO`, the outcome was “inactive”.
With `CCCCCCC#CC(=O)OC` the outcome was “inactive”.
For `O=C(OCc1ccccc1)C(=O)OCc1ccccc1`, the outcome was “inactive”.
For `CC(=O)OCc1ccc2c(c1)OCO2`, the outcome was “inactive”.
In the case of `CC(C)c1cccc(O)c1`, the outcome is reported as “inactive”.
In the case of `C/C=C(\C)C(=O)OCc1ccccc1`, the outcome is reported as “inactive”.
For `CC(=O)[C@H]1CC[C@H]2[C@@H]3CC=C4C[C@@H](O)CC[C@]4(C)[C@H]3CC[C@]12C`, the outcome was “inactive”.
For `C=C(C)C(=O)OCCOC(=O)CC(C)=O`, the outcome was “inactive”.
For `Cc1ccc(C=O)cc1`, the outcome was “inactive”.
For `C=CCOc1nc(OCC=C)nc(OCC=C)n1`, the outcome was “inactive”.
For `CCCc1ccccc1O`, the outcome was “inactive”.
In the case of `[Ca+2]`, the outcome is reported as “inactive”.
With `O=S(=O)(O)NC1CCCCC1` the outcome was “inactive”.
For `CC1CCC(C(C)CS)CC1S` (stereo not given), the outcome was “inactive”.
With `Cc1ccc2sc3cccc(C)c3c2c1` the outcome was “inactive”.
With `Cc1ccc2ccccc2n1` the outcome was “inactive”.
